# What was measured:
# Assay in all cases: DAPPL (digital affinity profiling via proximity ligation, sequencing); 10 mM Tris-HCl pH 7.5, 50 mM NaCl, 1 mM DTT, 4% glycerol, room temperature, 30 min; GST-TFs on glutathione beads, 16-mer random dsDNA library, 0.1% formaldehyde crosslink after washing; high values mean tight binding
# FLI1 = target: T1, FLI1 (Homo sapiens, UniProt Q01543 1-452); details: protein: recombinant; tags: N-terminal GST; dsDNA, one strand shown
# T1 sequence: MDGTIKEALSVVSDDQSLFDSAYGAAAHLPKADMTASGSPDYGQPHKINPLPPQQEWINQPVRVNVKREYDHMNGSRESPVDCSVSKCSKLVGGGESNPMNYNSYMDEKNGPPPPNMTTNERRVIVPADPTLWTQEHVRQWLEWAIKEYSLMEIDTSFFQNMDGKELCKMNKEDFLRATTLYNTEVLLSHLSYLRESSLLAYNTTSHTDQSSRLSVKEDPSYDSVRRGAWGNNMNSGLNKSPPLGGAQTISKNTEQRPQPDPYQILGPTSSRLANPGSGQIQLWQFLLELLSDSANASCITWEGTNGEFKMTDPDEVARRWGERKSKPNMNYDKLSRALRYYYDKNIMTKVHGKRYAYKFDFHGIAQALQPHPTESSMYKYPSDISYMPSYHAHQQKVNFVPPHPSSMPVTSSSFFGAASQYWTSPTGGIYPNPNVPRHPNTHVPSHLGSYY
# Method in brief: (§1)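 Yeast served to express human transcription factors as GST fusions, which were then captured on glutathione beads and labelled with DNA barcodes. Pooled with a tag-only sample, they were incubated with 200 nmole of a 16-mer random double-stranded DNA library for 30 min at room temperature in Tris/NaCl/DTT/glycerol buffer, washed, crosslinked with 0.1% formaldehyde, ligated by proximity, amplified by PCR and sequenced. Dividing each hexamer's read frequency for a factor by its frequency for the tag-only sample gives the binding signal.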
# ELK1 = target: T2, ELK1 (Homo sapiens, UniProt P19419 1-428); details: protein: recombinant; tags: N-terminal GST; dsDNA, one strand shown
# T2 sequence: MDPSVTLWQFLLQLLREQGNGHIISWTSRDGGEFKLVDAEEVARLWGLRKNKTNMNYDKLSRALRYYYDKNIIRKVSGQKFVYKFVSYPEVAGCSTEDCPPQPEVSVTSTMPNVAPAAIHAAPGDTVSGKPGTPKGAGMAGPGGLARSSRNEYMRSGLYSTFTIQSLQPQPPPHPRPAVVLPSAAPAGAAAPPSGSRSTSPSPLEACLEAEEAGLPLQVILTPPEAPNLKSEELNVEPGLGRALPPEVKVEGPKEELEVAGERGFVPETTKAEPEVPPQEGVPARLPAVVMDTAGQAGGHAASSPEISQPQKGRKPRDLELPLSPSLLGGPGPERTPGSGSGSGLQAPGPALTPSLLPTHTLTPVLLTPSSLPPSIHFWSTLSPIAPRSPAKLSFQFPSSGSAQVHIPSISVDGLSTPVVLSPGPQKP
# Method in brief: as §1
# GABPA = target: T3, GABPA (Homo sapiens, UniProt Q06546 1-454); details: protein: recombinant; tags: N-terminal GST; dsDNA, one strand shown
# T3 sequence: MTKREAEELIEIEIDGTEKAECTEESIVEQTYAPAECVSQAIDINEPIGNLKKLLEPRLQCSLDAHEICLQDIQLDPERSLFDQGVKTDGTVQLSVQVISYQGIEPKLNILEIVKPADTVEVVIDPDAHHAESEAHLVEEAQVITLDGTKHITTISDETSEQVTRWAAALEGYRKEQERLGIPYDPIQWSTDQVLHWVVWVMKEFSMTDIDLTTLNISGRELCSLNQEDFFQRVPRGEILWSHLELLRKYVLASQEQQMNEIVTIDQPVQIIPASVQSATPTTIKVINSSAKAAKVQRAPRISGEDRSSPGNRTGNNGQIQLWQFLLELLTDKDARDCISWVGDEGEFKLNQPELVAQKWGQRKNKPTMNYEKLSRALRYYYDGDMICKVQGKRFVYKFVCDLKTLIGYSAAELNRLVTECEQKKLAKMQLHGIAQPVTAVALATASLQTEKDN
# Method in brief: as §1
# ERG = target: T4, ERG (Homo sapiens, UniProt P11308 1-479); details: protein: recombinant; tags: N-terminal GST; dsDNA, one strand shown
# T4 sequence: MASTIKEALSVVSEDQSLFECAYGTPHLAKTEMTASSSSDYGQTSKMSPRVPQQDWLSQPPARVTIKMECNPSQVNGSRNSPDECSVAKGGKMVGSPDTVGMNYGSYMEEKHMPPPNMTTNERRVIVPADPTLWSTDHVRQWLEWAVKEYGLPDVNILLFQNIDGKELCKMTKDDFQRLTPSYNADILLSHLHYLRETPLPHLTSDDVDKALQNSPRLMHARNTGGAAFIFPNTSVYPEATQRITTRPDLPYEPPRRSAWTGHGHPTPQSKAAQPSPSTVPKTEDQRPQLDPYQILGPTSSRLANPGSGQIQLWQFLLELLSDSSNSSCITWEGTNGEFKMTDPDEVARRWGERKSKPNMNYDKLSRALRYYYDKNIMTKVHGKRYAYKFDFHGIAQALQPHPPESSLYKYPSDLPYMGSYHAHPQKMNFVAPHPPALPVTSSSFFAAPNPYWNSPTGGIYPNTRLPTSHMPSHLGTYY
# Method in brief: as §1
# ELF1 = ELF1 (Homo sapiens, UniProt P32519 1-619); details: protein: recombinant; tags: N-terminal GST; dsDNA, one strand shown
# ELF1, sequence (P32519 whole entry): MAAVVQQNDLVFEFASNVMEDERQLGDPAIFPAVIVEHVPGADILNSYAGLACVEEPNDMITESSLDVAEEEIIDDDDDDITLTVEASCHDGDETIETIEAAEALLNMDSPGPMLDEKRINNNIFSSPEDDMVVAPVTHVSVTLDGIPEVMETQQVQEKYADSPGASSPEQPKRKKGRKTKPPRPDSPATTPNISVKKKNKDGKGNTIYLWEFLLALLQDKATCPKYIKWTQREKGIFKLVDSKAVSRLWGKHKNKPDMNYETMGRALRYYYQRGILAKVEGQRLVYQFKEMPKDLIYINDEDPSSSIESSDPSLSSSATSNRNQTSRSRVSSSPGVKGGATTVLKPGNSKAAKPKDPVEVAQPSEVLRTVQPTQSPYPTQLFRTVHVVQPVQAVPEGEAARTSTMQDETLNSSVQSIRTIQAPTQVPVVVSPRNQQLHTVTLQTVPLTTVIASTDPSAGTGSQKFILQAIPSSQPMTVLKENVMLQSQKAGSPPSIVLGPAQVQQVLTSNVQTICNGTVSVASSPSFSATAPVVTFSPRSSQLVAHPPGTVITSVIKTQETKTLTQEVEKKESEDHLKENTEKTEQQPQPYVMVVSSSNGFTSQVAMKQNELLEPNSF
# Method in brief: as §1
# EHF = target: T5, EHF (Homo sapiens, UniProt Q9NZC4 1-300); details: protein: recombinant; tags: N-terminal GST; dsDNA, one strand shown
# T5 sequence: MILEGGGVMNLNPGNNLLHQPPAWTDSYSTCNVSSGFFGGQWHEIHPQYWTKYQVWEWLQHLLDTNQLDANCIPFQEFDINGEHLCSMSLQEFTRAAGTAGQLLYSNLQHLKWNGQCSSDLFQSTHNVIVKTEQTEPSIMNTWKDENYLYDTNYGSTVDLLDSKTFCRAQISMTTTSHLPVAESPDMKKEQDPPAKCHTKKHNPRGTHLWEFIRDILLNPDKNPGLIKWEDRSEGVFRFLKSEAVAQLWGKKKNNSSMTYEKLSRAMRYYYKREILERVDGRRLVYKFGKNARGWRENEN
# Method in brief: as §1
# SPI1 = SPI1 (Homo sapiens, UniProt P17947 1-270); details: protein: recombinant; tags: N-terminal GST; dsDNA, one strand shown
# Method in brief: as §1
# SPIB = SPIB (Homo sapiens, UniProt Q01892 1-262); details: protein: recombinant; tags: N-terminal GST; dsDNA, one strand shown
# SPIB, sequence (Q01892 whole entry): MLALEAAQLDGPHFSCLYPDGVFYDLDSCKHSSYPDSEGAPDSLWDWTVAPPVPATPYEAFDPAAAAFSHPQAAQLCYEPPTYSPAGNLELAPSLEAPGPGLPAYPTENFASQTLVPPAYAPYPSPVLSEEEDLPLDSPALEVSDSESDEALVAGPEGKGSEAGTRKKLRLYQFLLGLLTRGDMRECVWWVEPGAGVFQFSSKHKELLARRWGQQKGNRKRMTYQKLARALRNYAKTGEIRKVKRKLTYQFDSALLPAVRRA
# Method in brief: as §1
# ELK3 = target: T6, ELK3 (Homo sapiens, UniProt P41970 1-407); details: protein: recombinant; tags: N-terminal GST; dsDNA, one strand shown
# T6 sequence: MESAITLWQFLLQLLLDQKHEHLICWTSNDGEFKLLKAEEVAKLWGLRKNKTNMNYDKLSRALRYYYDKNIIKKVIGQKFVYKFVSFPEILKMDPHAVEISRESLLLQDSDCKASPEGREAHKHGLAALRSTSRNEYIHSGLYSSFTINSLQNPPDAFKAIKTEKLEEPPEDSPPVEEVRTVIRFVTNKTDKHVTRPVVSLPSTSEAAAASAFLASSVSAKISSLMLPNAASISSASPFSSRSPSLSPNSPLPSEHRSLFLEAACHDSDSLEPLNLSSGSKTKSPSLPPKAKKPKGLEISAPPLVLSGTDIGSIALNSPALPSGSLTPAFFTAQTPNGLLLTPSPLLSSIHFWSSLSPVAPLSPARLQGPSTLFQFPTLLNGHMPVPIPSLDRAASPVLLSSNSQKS
# Method in brief: as §1
# FEV = target: T7, FEV (Homo sapiens, UniProt Q99581 1-238); details: protein: recombinant; tags: N-terminal GST; dsDNA, one strand shown
# T7 sequence: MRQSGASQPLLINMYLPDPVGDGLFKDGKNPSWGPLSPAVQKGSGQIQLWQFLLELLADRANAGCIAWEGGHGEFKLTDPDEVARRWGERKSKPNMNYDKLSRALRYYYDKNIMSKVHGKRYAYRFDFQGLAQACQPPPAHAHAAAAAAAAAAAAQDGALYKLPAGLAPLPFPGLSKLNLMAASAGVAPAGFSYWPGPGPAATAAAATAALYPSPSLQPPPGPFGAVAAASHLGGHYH
# Method in brief: as §1
# ETV5 = ETV5 (Homo sapiens, UniProt P41161 1-510); details: protein: recombinant; tags: N-terminal GST; dsDNA, one strand shown
# ETV5, sequence (P41161 whole entry): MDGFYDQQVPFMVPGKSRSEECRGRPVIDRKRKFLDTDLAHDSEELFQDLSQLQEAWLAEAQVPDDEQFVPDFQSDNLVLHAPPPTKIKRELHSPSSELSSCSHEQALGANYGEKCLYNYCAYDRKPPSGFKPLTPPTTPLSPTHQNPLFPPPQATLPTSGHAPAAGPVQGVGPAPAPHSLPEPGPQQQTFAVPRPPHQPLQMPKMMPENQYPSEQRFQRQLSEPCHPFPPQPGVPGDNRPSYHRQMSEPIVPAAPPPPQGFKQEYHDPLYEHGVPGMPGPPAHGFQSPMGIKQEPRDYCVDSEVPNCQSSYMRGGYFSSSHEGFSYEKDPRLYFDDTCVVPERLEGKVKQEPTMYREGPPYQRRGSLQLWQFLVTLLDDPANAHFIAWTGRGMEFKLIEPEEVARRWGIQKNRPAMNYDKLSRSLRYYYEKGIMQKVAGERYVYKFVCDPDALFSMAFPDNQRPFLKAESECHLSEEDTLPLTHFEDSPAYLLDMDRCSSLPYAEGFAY
# Method in brief: as §1
# HSF1 = HSF1 (Homo sapiens, UniProt Q00613 1-529); details: protein: recombinant; tags: N-terminal GST; chain copies: 3; dsDNA, one strand shown
# HSF1, sequence (Q00613 whole entry): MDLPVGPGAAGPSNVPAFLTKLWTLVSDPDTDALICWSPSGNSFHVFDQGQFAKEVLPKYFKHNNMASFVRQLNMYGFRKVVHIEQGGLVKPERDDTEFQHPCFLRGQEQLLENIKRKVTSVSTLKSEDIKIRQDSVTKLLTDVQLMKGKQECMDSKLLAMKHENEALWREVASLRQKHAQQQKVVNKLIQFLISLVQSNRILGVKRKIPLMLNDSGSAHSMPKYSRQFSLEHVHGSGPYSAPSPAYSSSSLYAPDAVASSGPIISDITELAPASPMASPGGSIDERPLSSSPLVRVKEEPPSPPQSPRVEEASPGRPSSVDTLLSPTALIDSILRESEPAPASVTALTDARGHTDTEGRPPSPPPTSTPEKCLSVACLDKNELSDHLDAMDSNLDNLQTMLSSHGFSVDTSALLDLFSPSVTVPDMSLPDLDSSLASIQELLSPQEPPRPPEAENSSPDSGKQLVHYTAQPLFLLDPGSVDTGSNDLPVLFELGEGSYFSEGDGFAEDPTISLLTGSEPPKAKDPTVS
# Method in brief: as §1
# SPIC = target: T8, SPIC (Homo sapiens, UniProt Q8N5J4 1-248); details: protein: recombinant; tags: N-terminal GST; dsDNA, one strand shown
# T8 sequence: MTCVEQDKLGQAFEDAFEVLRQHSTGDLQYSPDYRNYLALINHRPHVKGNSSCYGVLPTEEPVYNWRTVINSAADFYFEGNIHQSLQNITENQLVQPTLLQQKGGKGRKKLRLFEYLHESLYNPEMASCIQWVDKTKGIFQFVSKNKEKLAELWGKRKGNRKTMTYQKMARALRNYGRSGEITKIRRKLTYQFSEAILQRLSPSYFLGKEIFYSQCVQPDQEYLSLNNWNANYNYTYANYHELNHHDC
# Method in brief: as §1
# ELF4 = ELF4 (Homo sapiens, UniProt Q99607 1-663); details: protein: recombinant; tags: N-terminal GST; dsDNA, one strand shown
# ELF4, sequence (Q99607 whole entry): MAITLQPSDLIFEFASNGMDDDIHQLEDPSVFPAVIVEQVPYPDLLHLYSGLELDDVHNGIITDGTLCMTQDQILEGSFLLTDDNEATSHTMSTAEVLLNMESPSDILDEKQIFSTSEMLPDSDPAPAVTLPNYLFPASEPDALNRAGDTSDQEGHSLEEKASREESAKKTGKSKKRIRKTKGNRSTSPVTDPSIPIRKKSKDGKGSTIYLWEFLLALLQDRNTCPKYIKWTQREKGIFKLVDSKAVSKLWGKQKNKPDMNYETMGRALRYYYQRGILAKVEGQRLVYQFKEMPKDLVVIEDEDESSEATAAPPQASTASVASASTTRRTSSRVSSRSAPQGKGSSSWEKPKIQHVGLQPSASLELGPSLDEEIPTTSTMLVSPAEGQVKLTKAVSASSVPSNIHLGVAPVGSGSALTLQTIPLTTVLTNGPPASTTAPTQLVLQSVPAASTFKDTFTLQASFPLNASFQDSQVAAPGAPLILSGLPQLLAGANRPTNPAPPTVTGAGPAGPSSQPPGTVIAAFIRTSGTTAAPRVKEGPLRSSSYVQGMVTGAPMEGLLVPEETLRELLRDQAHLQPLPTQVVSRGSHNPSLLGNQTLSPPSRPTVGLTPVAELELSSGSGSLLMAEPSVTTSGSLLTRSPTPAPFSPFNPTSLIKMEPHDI
# Method in brief: as §1
# ELK4 = target: T9, ELK4 (Homo sapiens, UniProt P28324-2 1-405); details: protein: recombinant; tags: N-terminal GST; dsDNA, one strand shown
# T9 sequence: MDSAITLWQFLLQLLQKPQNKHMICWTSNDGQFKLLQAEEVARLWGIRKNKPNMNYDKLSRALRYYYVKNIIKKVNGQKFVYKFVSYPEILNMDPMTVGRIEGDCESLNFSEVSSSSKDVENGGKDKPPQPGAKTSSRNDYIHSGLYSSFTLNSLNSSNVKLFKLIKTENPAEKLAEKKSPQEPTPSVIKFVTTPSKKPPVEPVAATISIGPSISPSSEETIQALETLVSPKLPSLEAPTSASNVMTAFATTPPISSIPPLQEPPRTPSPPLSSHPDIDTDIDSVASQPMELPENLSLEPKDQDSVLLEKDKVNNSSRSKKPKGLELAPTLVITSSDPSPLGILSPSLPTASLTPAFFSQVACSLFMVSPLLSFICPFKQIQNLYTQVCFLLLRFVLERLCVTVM
# Method in brief: as §1
# ETV2 = target: T10, ETV2 (Homo sapiens, UniProt O00321 1-342); details: protein: recombinant; tags: N-terminal GST; dsDNA, one strand shown
# T10 sequence: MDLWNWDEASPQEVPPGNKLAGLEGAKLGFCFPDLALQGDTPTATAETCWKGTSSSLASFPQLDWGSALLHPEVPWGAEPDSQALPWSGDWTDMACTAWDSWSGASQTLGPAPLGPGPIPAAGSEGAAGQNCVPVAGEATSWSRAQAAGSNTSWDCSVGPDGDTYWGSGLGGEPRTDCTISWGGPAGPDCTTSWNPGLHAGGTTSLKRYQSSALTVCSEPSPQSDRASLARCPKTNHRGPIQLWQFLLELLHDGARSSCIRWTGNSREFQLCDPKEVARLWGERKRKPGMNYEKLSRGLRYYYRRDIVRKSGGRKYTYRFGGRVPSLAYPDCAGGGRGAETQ
# Method in brief: as §1
# ELF3 = target: T11, ELF3 (Homo sapiens, UniProt P78545 1-371); details: protein: recombinant; tags: N-terminal GST; dsDNA, one strand shown
# T11 sequence: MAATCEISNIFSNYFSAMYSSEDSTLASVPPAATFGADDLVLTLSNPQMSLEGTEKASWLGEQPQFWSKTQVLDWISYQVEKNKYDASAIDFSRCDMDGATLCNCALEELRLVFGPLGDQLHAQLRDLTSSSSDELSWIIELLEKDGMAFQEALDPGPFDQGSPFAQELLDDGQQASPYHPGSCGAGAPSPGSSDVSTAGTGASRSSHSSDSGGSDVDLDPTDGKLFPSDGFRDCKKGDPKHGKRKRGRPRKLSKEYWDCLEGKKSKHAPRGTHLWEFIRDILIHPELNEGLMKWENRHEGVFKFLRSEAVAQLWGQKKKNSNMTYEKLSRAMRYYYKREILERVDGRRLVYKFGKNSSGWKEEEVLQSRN
# Method in brief: as §1
# CRX = CRX (Homo sapiens, UniProt O43186 1-299); details: protein: recombinant; tags: N-terminal GST; dsDNA, one strand shown
# CRX, sequence (O43186 whole entry): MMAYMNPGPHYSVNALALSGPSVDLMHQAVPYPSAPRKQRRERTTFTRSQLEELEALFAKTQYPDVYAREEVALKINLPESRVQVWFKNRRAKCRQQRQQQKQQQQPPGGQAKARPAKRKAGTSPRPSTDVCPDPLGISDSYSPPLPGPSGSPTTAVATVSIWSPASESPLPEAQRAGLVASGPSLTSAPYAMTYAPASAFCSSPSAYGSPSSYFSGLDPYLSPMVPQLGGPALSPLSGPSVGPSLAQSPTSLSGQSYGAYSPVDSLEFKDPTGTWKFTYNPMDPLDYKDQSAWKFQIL
# Method in brief: as §1
# ETV1 = ETV1 (Homo sapiens, UniProt P50549 1-477); details: protein: recombinant; tags: N-terminal GST; dsDNA, one strand shown
# ETV1, sequence (P50549 whole entry): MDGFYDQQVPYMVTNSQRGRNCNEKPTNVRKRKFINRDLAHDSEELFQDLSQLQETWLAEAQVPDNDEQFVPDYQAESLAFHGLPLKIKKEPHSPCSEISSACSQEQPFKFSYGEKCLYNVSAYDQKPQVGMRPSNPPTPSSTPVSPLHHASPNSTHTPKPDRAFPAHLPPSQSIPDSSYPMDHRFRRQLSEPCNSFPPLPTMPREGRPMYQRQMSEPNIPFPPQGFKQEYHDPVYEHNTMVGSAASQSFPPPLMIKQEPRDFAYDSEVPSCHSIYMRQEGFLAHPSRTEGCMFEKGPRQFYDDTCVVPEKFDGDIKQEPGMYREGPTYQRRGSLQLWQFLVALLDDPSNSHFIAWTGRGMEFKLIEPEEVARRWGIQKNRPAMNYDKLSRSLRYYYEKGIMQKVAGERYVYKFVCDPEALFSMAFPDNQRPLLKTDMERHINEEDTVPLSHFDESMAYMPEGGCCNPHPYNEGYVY
# Method in brief: as §1
sequence,measurement,setting,value
TCTAAG,binding signal,FLI1,"1.22 fold enrichment (6-mer frequency, TF over GST control)"
same,binding signal,ELK1,"1.19 fold enrichment (6-mer frequency, TF over GST control)"
same,binding signal,GABPA,"1.3 fold enrichment (6-mer frequency, TF over GST control)"
same,binding signal,ERG,"1.2 fold enrichment (6-mer frequency, TF over GST control)"
same,binding signal,ELF1,"1.29 fold enrichment (6-mer frequency, TF over GST control)"
same,binding signal,EHF,"1.28 fold enrichment (6-mer frequency, TF over GST control)"
same,binding signal,SPI1,"1.17 fold enrichment (6-mer frequency, TF over GST control)"
same,binding signal,SPIB,"1.28 fold enrichment (6-mer frequency, TF over GST control)"
same,binding signal,ELK3,"1.22 fold enrichment (6-mer frequency, TF over GST control)"
same,binding signal,FEV,"1.13 fold enrichment (6-mer frequency, TF over GST control)"
same,binding signal,ETV5,"1.3 fold enrichment (6-mer frequency, TF over GST control)"
same,binding signal,HSF1,"1.49 fold enrichment (6-mer frequency, TF over GST control)"
same,binding signal,SPIC,"1.21 fold enrichment (6-mer frequency, TF over GST control)"
same,binding signal,ELF4,"1.25 fold enrichment (6-mer frequency, TF over GST control)"
same,binding signal,ELK4,"1.2 fold enrichment (6-mer frequency, TF over GST control)"
same,binding signal,ETV2,"1.29 fold enrichment (6-mer frequency, TF over GST control)"
same,binding signal,ELF3,"1.27 fold enrichment (6-mer frequency, TF over GST control)"
same,binding signal,CRX,"1.86 fold enrichment (6-mer frequency, TF over GST control)"
same,binding signal,ETV1,"1.25 fold enrichment (6-mer frequency, TF over GST control)"
